Experiment [1] in a line: qHTS of pediatric cancer cell lines to identify multiple opportunities for drug repurposing: Primary screen for Rh30 cells (AID 1347107). Also: nearly all actives have a fitted effect of over 75% in size. Also: potency is read from the fitted curve at half-maximal effect. The conditions noted are these: Rh30 rhabdomyosarcoma viability, CellTiter-Glo luminescence, 48 h; series mostly up to 46 µM. The method, boiled down: (§1)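 Cells (500-1,000/well) rested 5 h, then received compounds for 48 h; metabolically active cells were measured by CellTiter-Glo luminescence. Final concentrations spanned up to 46 µM (MIPE, 11-point) or 0.59 nM-46 µM (NPC, 8-point) in primary screens, 11-point in follow-ups.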
For orientation: qHTS replaces the single test concentration by a dilution series.

A short description of experiment [2]: qHTS of pediatric cancer cell lines to identify multiple opportunities for drug repurposing: Primary screen for control Hh wild type fibroblast cells (AID 1347106). Also: nearly all actives have a fitted effect of over 55% in size. Also: potency is read from the fitted curve at half-maximal effect. The settings on record: Hh wild-type fibroblast viability, CellTiter-Glo luminescence, 48 h; series mostly up to 46 µM. The gist of the method: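 Viability after 48 h compound treatment at 37C, 500-1,000 cells/well, read as ATP luminescence with CellTiter-Glo. Primary screens used 11-point (MIPE, 0.78 nM-46 µM) or 8-point (NPC, 0.59 nM-46 µM) final concentrations; follow-up screens used 11-point dilutions.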

A short description of experiment [3]: qHTS of pediatric cancer cell lines to identify multiple opportunities for drug repurposing: Primary screen for Rh41 cells (AID 1347108). Also: nearly all actives have a fitted effect of over 70% in size. Also: potency is read from the fitted curve at half-maximal effect. The conditions noted are these: Rh41 rhabdomyosarcoma viability, CellTiter-Glo luminescence, 48 h; series mostly up to 46 µM. The method, boiled down:
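Following a 5-hour attachment period, cells at 500-1,000/well received compounds and were cultured for 48 hours. CellTiter-Glo was added and luminescence read to estimate viable, metabolically active cells.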

The nature of experiment [4]: qHTS of pediatric cancer cell lines to identify multiple opportunities for drug repurposing: Confirmatory screen for BT-12 cells (AID 1347112). Also: nearly all actives have a fitted effect of over 55% in size. Also: potency is read from the fitted curve at half-maximal effect. The conditions noted are these: BT-12 rhabdoid tumor cells, viability; series mostly up to 45.9 µM. The gist of the method: as §1
Experiment [5] in a line: qHTS of pediatric cancer cell lines to identify multiple opportunities for drug repurposing: Confirmatory screen for LAN-5 cells (AID 1347113). Also: nearly all actives have a fitted effect of over 65% in size. Also: potency is read from the fitted curve at half-maximal effect. The settings on record: LAN-5 neuroblastoma cell viability; series mostly up to 45.9 µM. The method, boiled down: as §1
Experiment [6] in a line: qHTS of pediatric cancer cell lines to identify multiple opportunities for drug repurposing: Confirmatory screen for DAOY cells (AID 1347114). Also: nearly all actives have a fitted effect of over 65% in size. Also: potency is read from the fitted curve at half-maximal effect. The conditions noted are these: DAOY medulloblastoma cells viability, cytotoxicity qHTS; series mostly up to 45.9 µM. The gist of the method:
(§2)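 Viability measured as metabolically active cells via CellTiter-Glo luminescence following 48 hours of compound exposure, 11-point dilutions in confirmatory testing. 500-1,000 cells/well plated 5 hours before dosing; controls were DMSO and 2.3 µM bortezomib.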

Experiment [7] in a line: qHTS of pediatric cancer cell lines to identify multiple opportunities for drug repurposing: Confirmatory screen for SJ-GBM2 cells (AID 1347116). Also: nearly all actives have a fitted effect of over 60% in size. Also: potency is read from the fitted curve at half-maximal effect. The conditions noted are these: SJ-GBM2 glioblastoma cells, viability; series mostly up to 45.9 µM. The method, boiled down:
as §2

Experiment [8] in a line: qHTS of pediatric cancer cell lines to identify multiple opportunities for drug repurposing: Confirmatory screen for BT-37 cells (AID 1347117). Also: nearly all actives have a fitted effect of over 55% in size. Also: potency is read from the fitted curve at half-maximal effect. The conditions noted are these: BT-37 pediatric cancer cells, viability; series mostly up to 45.9 µM. The gist of the method: as §1
The nature of experiment [9]: qHTS of pediatric cancer cell lines to identify multiple opportunities for drug repurposing: Confirmatory screen for control Hh wild type fibroblast cells (AID 1347121). Also: nearly all actives have a fitted effect of over 70% in size. The settings on record: viability qHTS; series mostly up to 45.9 µM. The gist of the method:
as §1

Experiment [10] can be described thus: qHTS of pediatric cancer cell lines to identify multiple opportunities for drug repurposing: Confirmatory screen for U-2 OS cells (AID 1347122). Also: nearly all actives have a fitted effect of over 65% in size. The conditions noted are these: U-2 OS osteosarcoma cell viability; series mostly up to 45.9 µM. The gist of the method:
as §1

The nature of experiment [11]: qHTS of pediatric cancer cell lines to identify multiple opportunities for drug repurposing: Confirmatory screen for Rh41 cells (AID 1347123). Also: potency is read from the fitted curve at half-maximal effect; nearly all actives have a fitted effect of over 60% in size. The settings on record: Rh41 rhabdomyosarcoma cells, viability/cytotoxicity qHTS; series mostly up to 45.9 µM. The method, boiled down: as §1
The nature of experiment [12]: qHTS of pediatric cancer cell lines to identify multiple opportunities for drug repurposing: Confirmatory screen for RD cells (AID 1347124).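 Also: cells exposed to compound for 48 h before viability readout; nearly all actives have a fitted effect of over 65% in size.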 Also: potency is read from the fitted curve at half-maximal effect. The settings on record: RD rhabdomyosarcoma cell viability; series mostly up to 45.9 µM. The method, boiled down:
as §1

Experiment [13] is described as follows: qHTS of pediatric cancer cell lines to identify multiple opportunities for drug repurposing: Confirmatory screen for Rh30 cells (AID 1347126). Also: nearly all actives have a fitted effect of over 55% in size. Also: potency is read from the fitted curve at half-maximal effect. The settings on record: Rh30 rhabdomyosarcoma cell viability; series mostly up to 45.9 µM. The method, boiled down: as §1
The nature of experiment [14]: qHTS of pediatric cancer cell lines to identify multiple opportunities for drug repurposing: Confirmatory screen for NB1643 cells (AID 1347109). Also: nearly all actives have a fitted effect of over 45% in size. Also: potency is read from the fitted curve at half-maximal effect. The conditions noted are these: NB1643 neuroblastoma cell viability; series mostly up to 45.9 µM. The gist of the method: as §1
Experiment [15] is described as follows: qHTS of pediatric cancer cell lines to identify multiple opportunities for drug repurposing: Confirmatory screen for A673 cells (AID 1347110). Also: potency is read from the fitted curve at half-maximal effect. The conditions noted are these: A673 Ewing sarcoma cell viability; series mostly up to 45.9 µM. The method, boiled down: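 Concentration-response curves came straight from titrations: 11 points (0.78 nM to 46 µM) for MIPE and several concentrations (0.59 nM to 46 µM) for NPC in primary, 11 points in follow-up. Readout: ATP luminescence at 48 h.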

Experiment [16] in a line: qHTS of pediatric cancer cell lines to identify multiple opportunities for drug repurposing: Confirmatory screen for SK-N-MC cells (AID 1347111).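 Also: potency is read from the fitted curve at half-maximal effect; cells exposed to compound for 48 h before the readout; nearly all actives have a fitted effect of over 70% in size.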 The settings on record: SK-N-MC cell viability; series mostly up to 45.9 µM. The method, boiled down: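 Seed 500-1,000 cells/well; rest 5 h at 37 degrees C. Pin-transfer compounds, 11-point titration. Incubate 48 h. Add CellTiter-Glo, 15 min RT, read luminescence.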

Experiment [17] is described as follows: qHTS of pediatric cancer cell lines to identify multiple opportunities for drug repurposing: Confirmatory screen for TC32 cells (AID 1347118). The conditions noted are these: TC32 Ewing sarcoma cells viability qHTS; series mostly up to 0.556 µM. The gist of the method:
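Luminescent CellTiter-Glo read-out of metabolically active TC32 cells after 48 h compound exposure. Primary: MIPE 11-point, 0.78 nM–46 µM; NPC 8-point, 0.59 nM–46 µM. Confirmatory: 11-point dilutions.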

Experiment [18] is described as follows: qHTS of pediatric cancer cell lines to identify multiple opportunities for drug repurposing: Confirmatory screen for NB-EBc1 cells (AID 1347115).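 Also: cells exposed to compound for 48 h before the viability read; nearly all actives have a fitted effect of over 45% in size.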 The settings on record: NB-EBc1 neuroblastoma cells, viability (cytotoxicity); series mostly up to 45.9 µM. The method, boiled down:
as §1

Experiment [19] in a line: qHTS of pediatric cancer cell lines to identify multiple opportunities for drug repurposing: Confirmatory screen for Rh18 cells (AID 1347125). Also: nearly all actives have a fitted effect of over 55% in size. Also: potency is read from the fitted curve at half-maximal effect. The settings on record: Rh18 rhabdomyosarcoma cells, viability; series mostly up to 45.9 µM. The gist of the method: as §1

Records with an inconclusive call do not appear. The source made the active and inactive calls. Calls follow the shape of the dose curve; as a rule, active = well fitted curve in the direction sought with a large enough effect; inconclusive = small, poorly fitted or top-dose-only effect, or another doubt; inactive = no such curve, though single readings can be large; an effect the other way counts as inactive or inconclusive.

Regarding `CN1CCN(CCC(=O)N2c3ccccc3Sc3ccc(C(F)(F)F)cc32)CC1`, the Potency entry in experiment [1] is “inactive”.
For the compound `CCOc1ccccc1OCCN[C@H](C)Cc1ccc(OC)c(S(N)(=O)=O)c1`, the Potency result in experiment [2], in experiment [1] and in [3] was “inactive” each time.
For the compound `O=C(Oc1cccc2cccnc12)c1ccccc1`, the Potency entry in experiment [2], in experiment [6], in experiment [7], in experiment [9], in experiment [10] and in [12] was “inactive” in each case. For the same compound, the Potency entry in experiment [13] was “inactive”. Also, the Potency in experiment [4] was 9.27 µM (active); in experiment [5], 9.27 µM (active); in experiment [8] it was 20.8 µM (active); in experiment [11], 8.27 µM (active).
As to `Nc1nc(Cl)nc2c1ncn2[C@@H]1O[C@H](CO)[C@@H](O)[C@@H]1F`, the Potency entry in [2], in experiment [1], in experiment [3], in experiment [9], in [10] and in experiment [12] was “inactive” in each case. For the same compound, the Potency was 1.47 µM (active) in experiment [14]; 1.04 µM (active) in [15]; 92.8 nM (active) in [16]; 1.65 µM (active) in experiment [5]; 233 nM (active) in experiment [7]; 0.329 µM (active) in [8]. The Potency in experiment [17] was 369 nM (active); in experiment [13], 5.22 µM (active).
For `CCCCCCCCCCC[C@@H](C[C@@H]1OC(=O)[C@H]1CCCCCC)OC(=O)[C@H](CC(C)C)NC=O`, the Potency result in experiment [2], in [1], in [3], in experiment [14], in [15] and in experiment [4] was “inactive” throughout. Also, the Potency result in experiment [5], in [6], in experiment [18], in experiment [7], in experiment [8] and in [9] was “inactive” throughout. In addition, the Potency result in experiment [10], in [19] and in [13] was “inactive” each time. Besides, in [11], the Potency is 4.65 µM (active).
As for `NS(=O)(=O)c1ccc(Cl)c(S(N)(=O)=O)c1`, the Potency entry in experiment [2], in experiment [1] and in [3] was “inactive” in each case.
On to `CCc1oc2ccccc2c1C(=O)c1cc(Br)c(O)c(Br)c1`, for which the Potency result in experiment [2], in [1] and in experiment [3] was “inactive” in each case.
On to `O=C1C(O)=C(O)C(=O)C(O)=C1O`, for which the Potency result in experiment [2], in experiment [1] and in experiment [3] was “inactive” in each case.
`NC(N)=NN=C(/C=C/c1ccc([N+](=O)[O-])o1)/C=C/c1ccc([N+](=O)[O-])o1`: the Potency in [2] is 21.1 µM (active); in [1], 3.35 µM (active); in experiment [3], 1.19 µM (active); in [14], 1.17 µM (active); in experiment [15], 2.61 µM (active); in experiment [4], 9.27 µM (active). In addition, the Potency in experiment [5] was 1.17 µM (active); in experiment [6], 3.29 µM (active); in [7], 2930 nM (active); in experiment [8], 1.47 µM (active); in experiment [11], 1.65 µM (active); in [12], 4.14 µM (active). For the same compound, the Potency in experiment [19] is 4.65 µM (active); in experiment [13], 2.08 µM (active). Moreover, the Potency entry in [10] is “inactive”.
For the compound `CCCCc1cc2ccccc2c(OCCN(C)C)n1`, the Potency entry in [2], in experiment [1] and in [3] was “inactive” each time.

The values are drawn from PubChem BioAssay (NCATS).
